Several values for one entry are separate records, joined by “and”; a condition that tells them apart may be missing. Equal values may be shown once. Records with an inconclusive call do not appear. Entries that show only a call come without a potency. Where a structure was tested more than once in an assay, its records may differ in their call. Activity calls are given as the source filed them. Calls follow the shape of the full dose curve.
test: qHTS assay to identify small molecule agonists of the endoplasmic reticulum stress response signaling pathway - cell viability counter screen (AID 1159517); conditions: ESRE-bla HeLa viability, CellTiter-Glo luminescence, 5 h; series mostly up to 61 µM; also: nearly all actives have a fitted effect of over 50% in size
From the text: U.S. Tox21 Program National Center for Advancing Translational Sciences [NCATS] NIH Chemical Genomics Center [NCGC] U.S. Environmental Protection Agency [EPA] National Institutes of Environmental Health Sciences [NIEHS] National Toxicology Program [NTP] U.S. Food and Drug Administration [FDA] Tox21 Assay Overview: Endoplasmic Reticulum (ER) plays an important role in cellular signaling, protein folding/maturation, stress response, lipid biosynthesis, calcium storage and release etc. Under stress conditions, proteins in ER misfold or unfold, and leading to the expression of ER stress responsive genes. ER stress has been associated with a variety of pathophysiological conditions such as cancer, inflammation, neurodegenerative diseases, diabetes, ischemic heart disease etc. To identify the compounds that induce ER stress response, an ER stress reporter cell line, CellSensor ESRE-bla HeLa (Life Technologies, Carlsbad, CA) containing a beta-lactamase reporter gene under control of the Endoplasmic reticulum Stress Response Element (ESRE) was used to screen Tox21 10K compound library. The cytotoxicity of the Tox21 compound library against the ESRE-bla HeLa cell line was tested in parallel by measuring cell viability using the CellTiter-Glo assay in the same wells.
Tox21 Assay Protocol Summary: ESRE-bla HeLa cells were dispensed at 1,500 cells/6 uL of assay medium per well into black wall/clear-bottom 1536-well plates using a Multidrop Combi (ThermoFisher Scientific, Waltham, MA) dispenser. After the assay plates were incubated at 37 C and 5% CO2 for an overnight, 23 nL of compounds dissolved in DMSO, positive controls or DMSO only was transferred to the assay plate by a Pintool station (Kalypsys, San Diego, CA). The assay plates were incubated at 37 C and 5% CO2 for 5 hr. One uL of LiveBLAzer B/G FRET substrate (Life Technologies) was added using a FRD (Flying Reagent Dispenser, Aurora Discovery, San Diego, CA) and the plates were incubated at room temperature for 2 hr. Fluorescence intensity (405 nm excitation, 460 nm and 530 nm emissions) was measured using an Envision plate reader (PerkinElmer, Shelton, CT). For cytotoxicity, 4 ul/well of CellTiter-Glo reagent was added into the assay plates using an FRD. After 30 min incubation at room temperature, the luminescence intensity was measured using a ViewLux plate reader (PerkinElmer).
Potency is read from the fitted curve at half-maximal effect.

Row | Compound | Potency
1 | CCCCCCC=O | inactive
2 | CC(CCO)CC(C)(C)C (stereo not given) | inactive
3 | N#Cc1ccccc1 | inactive
4 | CC(=O)OCc1ccccc1 | inactive
5 | OCc1cccc(Oc2ccccc2)c1 | inactive
6 | CC(=O)OCc1ccco1 | inactive
7 | CC(=O)CCC=C(C)C | inactive
8 | NCCCCCCN | inactive
9 | CCOC(=O)n1ccn(C)c1=S | inactive
10 | O=C1c2ccccc2CCc2ccccc21 | inactive
11 | CCCCCC(=O)O | inactive
12 | N[C@H](Cc1c[nH]c2ccccc12)C(=O)O | inactive
13 | CCOCCOCCOCCO | inactive
14 | O=C(O)c1ccccc1C(=O)O | inactive
15 | COc1ccc(C)cc1N | inactive
16 | COCCCN | inactive
17 | CCCCC(C=O)CC (stereo not given) | inactive
18 | Nc1ccc(Cl)c(N)c1 | inactive
19 | CN(C)c1ccc(Cc2ccc(N(C)C)cc2)cc1 | inactive
20 | CCCCCCCCCCCCCCCC(=O)OC(C)C | inactive

Row | Compound | Potency
21 | CCCCCCCCCCO | inactive
22 | CSc1ccc(Cl)cc1 | inactive
23 | COc1ccc(N)c(C)c1 | inactive
24 | NCCN1CCNCC1 | inactive
25 | C=CC(C)CCCC(C)(C)O (stereo not given) | inactive
26 | CC(C)OP(=O)(CP(=O)(OC(C)C)OC(C)C)OC(C)C | inactive
27 | CC1(C)CC(N)CC(C)(CN)C1 (stereo not given) | inactive
28 | CC1(C)S[C@@H]2[C@H](NC(=O)COc3ccccc3)C(=O)N2[C@H]1C(=O)O | inactive
29 | CCCCCCO | inactive
30 | CCCCCCCCCCN | inactive and 21.9 µM (active)
31 | CN1C(=O)CC[C@H]1c1cccnc1 | inactive
32 | CCO[Si](CCCN)(OCC)OCC | inactive
33 | CC(C)(Oc1ccc(CCNC(=O)c2ccc(Cl)cc2)cc1)C(=O)O | inactive
34 | C=Cc1ccc(C)cc1 | inactive
35 | O=C(O)Cn1c(=O)n(Cc2ccc(Br)cc2F)c(=O)c2ccc(Cl)cc21 | inactive
36 | C=CCc1ccc(OC)c(OC)c1 | inactive
37 | CC(=O)Oc1ccc(C)cc1 | inactive
38 | COCCOC(=O)c1ccccc1C(=O)OCCOC | inactive
39 | CC1(C)OC[C@@H]2O[C@@]3(C(=O)O)OC(C)(C)O[C@H]3[C@@H]2O1 | inactive
40 | CC(C)CC(C)O (stereo not given) | inactive

— PubChem BioAssay (Tox21)
